Assay results from a collection of fitness landscapes (doi:10.1038/s41467-024-54723-y).
In all, about 18,000 sequences were measured (“TetR repression strength (sort-seq, GFP reporter)”: median about 0.23, highest 2% from about 0.68 on). What follows is part of a selection rich in the highest values, with near analogues and random picks from the rest.

Each sequence was assayed against TetR (class B, Tn10) (UniProt P04483) (assay: TetR repression strength (sort-seq, GFP reporter) (relative to tetO2 = 1); higher = stronger repression). Settings: E. coli.
Summary of the method: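 Escherichia coli SIG10-MAX cells carried a low-copy plasmid library in which eight operator positions were randomized between a constitutive promoter and sfGFP, and TetR was expressed constitutively. After 5 h of growth at 37 °C in LB with 50 µg/mL chloramphenicol, 10^6 cells were FACS-sorted into 13 fluorescence bins, and each bin was Illumina-sequenced. Repression strength was the top bin index plus one minus the read-weighted mean bin, divided by the value for the unaltered operator. Across three independent transformations, only library members with ≥30 reads in every replicate and a CV ≤0.5 were averaged.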

Chain of TetR (class B, Tn10) (P04483 whole entry): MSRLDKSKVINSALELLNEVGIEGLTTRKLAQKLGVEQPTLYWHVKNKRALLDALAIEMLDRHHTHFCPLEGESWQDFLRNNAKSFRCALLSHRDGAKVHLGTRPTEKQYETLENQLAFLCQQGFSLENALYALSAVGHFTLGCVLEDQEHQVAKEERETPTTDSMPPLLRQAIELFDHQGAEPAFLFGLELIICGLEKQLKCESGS

Sequence | TetR repression strength
TCCCGAGGAGTGGCTGAGA | 0.0686
TCCCGATCAGTGACCGAGA | 0.715
TCCCCAGTAGTTTGCGAGA | 0.202
TCCCCGAGAGTGCTGGAGA | 0.252
TCCCGATAAGTCAGTGAGA | 0.747
TCCCTGGTAGTGACCGAGA | 0.116
TCCCACCAAGTACAGGAGA | 0.186
TCCCCGCTAGTTAAGGAGA | 0.755
TCCCTTGCAGTGTACGAGA | 0.204
TCCCTATCAGTGTTAGAGA | 0.974
TCCCATGAAGTGTGTGAGA | 0.127
TCCCGTTGAGTCGATGAGA | 0.335
TCCCTTGTAGTCCGGGAGA | 0.387
TCCCGTCGAGTTTGAGAGA | 0.274
TCCCGGTCAGTGCAGGAGA | 0.531
TCCCCACAAGTGAGGGAGA | 0.956
TCCCCATCAGTGATAGAGA | 0.966
TCCCCGTCAGTGATAGAGA | 0.35
TCCCGTTCAGTTCCTGAGA | 0.705
TCCCATTTAGTCTATGAGA | 0.279
TCCCCTATAGTGCTAGAGA | 0.285
TCCCGGCTAGTCGTTGAGA | 0.89
TCCCTATAAGTCGTCGAGA | 0.307
TCCCTCCTAGTGTGGGAGA | 0.194
TCCCTGGGAGTTGGGGAGA | 0.211
TCCCGCCCAGTAGGGGAGA | 0.163

Sequence | TetR repression strength
TCCCGTGTAGTAAGGGAGA | 0.307
TCCCCACGAGTGAGGGAGA | 0.217
TCCCAGTGAGTCGTGGAGA | 0.25
TCCCCCATAGTTAGGGAGA | 0
TCCCTAGGAGTTAGGGAGA | 0.979
TCCCTGTCAGTATAGGAGA | 0.0605
TCCCCTCGAGTCTGAGAGA | 0.89
TCCCGGATAGTATGAGAGA | 0.24
TCCCTATCAGTGACTGAGA | 0.722
TCCCGAGTAGTGTGTGAGA | 0.28
TCCCTCTCAGTGCCAGAGA | 0.585
TCCCGTGTAGTTGTTGAGA | 0.0138
TCCCATATAGTGTACGAGA | 0.0769
TCCCAACAAGTGTTCGAGA | 0.0254
TCCCCAGTAGTCGCTGAGA | 0.311
TCCCTATCAGTGAAGGAGA | 0.51
TCCCGCAGAGTATGTGAGA | 0.171
TCCCCTATAGTATAGGAGA | 0.0691
TCCCTATGAGTAGTAGAGA | 0.204
TCCCGGTTAGTCGTTGAGA | 0.225
TCCCGGCGAGTGGTAGAGA | 0.306
TCCCATGGAGTGATAGAGA | 0.548
TCCCAGAAAGTCAATGAGA | 0.289
TCCCATCTAGTATCTGAGA | 0.199
TCCCGATAAGTCGTCGAGA | 0.0276
TCCCGGGAAGTTACAGAGA | 0.0346
